Inconclusive results are not listed. The source made the active and inactive calls. Rule for the calls, unless noted: active = hit-call score of the fitted dose curve at least 0.9, where 1 is the maximum; inactive = score below 0.9.
Key:
[1] = ATG_PBREM_CIS: Attagene CIS-FACTORIAL HepG2 Assay for human Phenobarbital-responsive Enhancer Module (PBREM) (AID 2282955); conditions: HepG2 PBREM cis-reporter, Attagene multiplexed transcription; actives raise or lower the signal
How it was run: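 Multiplexed cis-reporter readout in human hepatoma HepG2 cells; PBREM-regulated transcript quantified after 24 h exposure by fluorescent RT-PCR fragment analysis. Signal changes up or down fitted relative to DMSO.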

[2] = biological target: Paired box protein Pax-6 (Homo sapiens) (UniProt P26367); assay: ATG_Pax6_CIS: Attagene CIS-FACTORIAL HepG2 Assay for human Paired Box 6 (PAX6) (AID 2282956); conditions: HepG2 CIS-FACTORIAL PAX6 reporter transcription, RNA readout; actives raise or lower the signal
Sequence of Paired box protein Pax-6 (Homo sapiens) (P26367 whole entry, looked up): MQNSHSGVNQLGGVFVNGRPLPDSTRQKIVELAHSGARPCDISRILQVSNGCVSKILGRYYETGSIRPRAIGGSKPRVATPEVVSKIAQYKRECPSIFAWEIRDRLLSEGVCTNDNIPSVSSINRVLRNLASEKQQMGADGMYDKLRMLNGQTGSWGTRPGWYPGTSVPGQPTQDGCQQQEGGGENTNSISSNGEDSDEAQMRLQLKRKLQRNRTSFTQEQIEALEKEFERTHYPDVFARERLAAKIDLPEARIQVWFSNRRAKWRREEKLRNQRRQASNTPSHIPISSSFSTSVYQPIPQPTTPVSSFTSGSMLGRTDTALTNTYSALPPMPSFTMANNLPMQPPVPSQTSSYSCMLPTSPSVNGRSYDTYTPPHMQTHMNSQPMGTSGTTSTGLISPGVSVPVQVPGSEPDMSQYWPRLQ
How it was run: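 Fluorescent RT-PCR products separated by capillary electrophoresis report PAX6-linked promoter mRNA in HepG2 cells 24 h post-dose. Curves fitted bidirectionally, DMSO as negative control.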

[3] = ATG_PXRE_CIS: Attagene CIS-FACTORIAL HepG2 Assay for human Pregnane X Receptor Element (PXRE) (AID 2282957); conditions: HepG2 Attagene CIS-FACTORIAL PXRE reporter, mRNA; actives raise or lower the signal
How it was run: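 Using HepG2 transfected with multiple reporter transcription units, endogenous factor-driven transcription was scored as reporter mRNA after 24 h exposure.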

[4] = ATG_PPRE_CIS: Attagene CIS-FACTORIAL HepG2 Assay for human Peroxisome Proliferator-activated Response Element (PPRE) (AID 2282958); conditions: HepG2 PPRE cis-element reporter, Attagene transcription factor profiling; actives raise or lower the signal
How it was run: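 DMSO served as negative control and baseline for bidirectional curve fitting. Signal came from PPRE-regulated reporter mRNA in HepG2 cells, measured 24 h post-dosing by RT-PCR, 6-FAM primer extension and capillary electrophoresis.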

[5] = ATG_RORE_CIS: Attagene CIS-FACTORIAL HepG2 Assay for human RAR-related Orphan Receptor Element (RORE) (AID 2282959); conditions: HepG2 Attagene cis-factorial RORE reporter, mRNA; actives raise or lower the signal
How it was run: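 Transfect HepG2 with MRTUs; treat 24 h; extract RNA; RT with oligo(dT); PCR with reporter-specific primers; 6-FAM primer extension; HpaI digest 2 h at 37 C; capillary electrophoresis. Fit vs DMSO, bidirectional.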

[6] = ATG_Sox_CIS: Attagene CIS-FACTORIAL HepG2 Assay for human SRY-box transcription factor (SOX) (AID 2282960); conditions: HepG2 Attagene cis-factorial SOX reporter, mRNA; actives raise or lower the signal
How it was run: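 Fluorescence-labelled cDNA fragments from reporter transcripts, sized by CE, give the signal. Cells: HepG2, transiently transfected with cis-regulated reporter units. Exposure 24 h; DMSO negative control; bidirectional curve fitting.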

[7] = biological target: Transcription factor Sp1 (Homo sapiens) (UniProt P08047); assay: ATG_Sp1_CIS: Attagene CIS-FACTORIAL HepG2 Assay for human Specificity Protein 1 (Sp1) (AID 2282961); conditions: HepG2 Sp1 cis-reporter transcription, actives raise or lower the signal
Sequence of Transcription factor Sp1 (Homo sapiens) (P08047 whole entry, looked up): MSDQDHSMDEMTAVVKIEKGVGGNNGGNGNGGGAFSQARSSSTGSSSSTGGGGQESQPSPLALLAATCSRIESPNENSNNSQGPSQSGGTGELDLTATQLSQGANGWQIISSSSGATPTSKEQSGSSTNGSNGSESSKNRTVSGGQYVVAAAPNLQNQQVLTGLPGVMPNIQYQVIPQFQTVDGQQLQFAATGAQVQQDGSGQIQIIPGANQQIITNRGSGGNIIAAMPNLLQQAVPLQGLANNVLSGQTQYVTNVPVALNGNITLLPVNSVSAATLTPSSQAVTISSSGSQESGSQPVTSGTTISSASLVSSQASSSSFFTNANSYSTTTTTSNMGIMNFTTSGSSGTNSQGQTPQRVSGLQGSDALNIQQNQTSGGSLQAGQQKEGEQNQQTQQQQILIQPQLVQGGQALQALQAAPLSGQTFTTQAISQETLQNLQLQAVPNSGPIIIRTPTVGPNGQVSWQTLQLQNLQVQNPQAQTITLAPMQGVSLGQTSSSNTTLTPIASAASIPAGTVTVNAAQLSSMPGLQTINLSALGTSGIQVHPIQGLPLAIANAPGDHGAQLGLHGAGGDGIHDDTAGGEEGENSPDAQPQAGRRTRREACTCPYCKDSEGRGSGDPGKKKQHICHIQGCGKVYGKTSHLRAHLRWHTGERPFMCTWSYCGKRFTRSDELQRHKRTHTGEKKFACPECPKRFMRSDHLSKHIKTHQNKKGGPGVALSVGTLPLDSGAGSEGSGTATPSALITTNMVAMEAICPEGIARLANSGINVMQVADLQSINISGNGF
How it was run: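 Chemicals are dosed onto HepG2 cells transfected with multiple cis-promoter reporter constructs, and after 24 h reporter RNA is reverse-transcribed, PCR-amplified and resolved by capillary electrophoresis for fluorescence quantitation; activity is scored up or down against DMSO.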

[8] = ATG_SREBP_CIS: Attagene CIS-FACTORIAL HepG2 Assay for human Sterol Regulatory Element Binding (SREBP) (AID 2282962); conditions: HepG2 Attagene cis-factorial SREBP reporter, mRNA; actives raise or lower the signal
How it was run: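 Endogenous factor activity is measured in HepG2 through multiplexed reporter units under cis-element control. Following a 24 h incubation, reporter transcripts are reverse-transcribed, PCR-amplified and sized by capillary electrophoresis; activity is fitted in both directions relative to DMSO.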

[9] = biological target: Signal transducer and activator of transcription 3 (Homo sapiens) (UniProt P40763); assay: ATG_STAT3_CIS: Attagene CIS-FACTORIAL HepG2 Assay for human Signal Transducer and Activator of Transcription 3 (STAT3) (AID 2282963); conditions: HepG2, Attagene cis-factorial STAT3 reporter transcription; actives raise or lower the signal
Sequence of Signal transducer and activator of transcription 3 (Homo sapiens) (P40763 whole entry, looked up): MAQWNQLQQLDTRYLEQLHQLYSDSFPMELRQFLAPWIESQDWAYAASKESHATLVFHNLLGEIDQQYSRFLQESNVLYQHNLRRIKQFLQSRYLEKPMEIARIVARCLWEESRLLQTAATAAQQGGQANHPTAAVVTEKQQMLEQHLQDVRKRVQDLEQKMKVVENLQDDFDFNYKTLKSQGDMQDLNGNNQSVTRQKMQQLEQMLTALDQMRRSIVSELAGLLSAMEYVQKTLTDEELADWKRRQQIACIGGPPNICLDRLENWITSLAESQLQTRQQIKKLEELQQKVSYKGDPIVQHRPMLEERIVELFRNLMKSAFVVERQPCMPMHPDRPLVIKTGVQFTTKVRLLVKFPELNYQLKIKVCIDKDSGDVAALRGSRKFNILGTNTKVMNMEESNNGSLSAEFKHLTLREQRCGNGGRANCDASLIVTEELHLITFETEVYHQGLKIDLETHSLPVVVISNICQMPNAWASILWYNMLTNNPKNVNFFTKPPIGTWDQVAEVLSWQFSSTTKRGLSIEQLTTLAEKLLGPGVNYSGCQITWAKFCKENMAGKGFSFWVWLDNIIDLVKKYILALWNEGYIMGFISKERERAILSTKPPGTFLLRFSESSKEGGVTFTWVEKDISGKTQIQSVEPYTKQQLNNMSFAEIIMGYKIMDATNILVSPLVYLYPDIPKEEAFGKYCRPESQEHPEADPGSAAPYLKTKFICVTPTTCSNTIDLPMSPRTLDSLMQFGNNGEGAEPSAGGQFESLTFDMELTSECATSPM
How it was run: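 HepG2, MRTU-transfected, 24 h dosing. RNA → RT → PCR → FAM label → HpaI → CE. Bidirectional fit vs DMSO.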

[10] = ATG_TA_CIS: Attagene CIS-FACTORIAL HepG2 Assay for human TA Basal Promoter (AID 2282964); conditions: HepG2 Attagene CIS-factorial TA basal promoter reporter; actives raise or lower the signal
How it was run: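 Cis-factorial format in HepG2: reporters report endogenous factors, not chimeric Gal4 fusions. After 24 h treatment, reporter transcripts were measured by RT-PCR-capillary electrophoresis fluorescence, analysed bidirectionally versus DMSO.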

[11] = ATG_TCF_b_cat_CIS: Attagene CIS-FACTORIAL HepG2 Assay for human T-Cell-Factor with beta-catenin (TCF/b-cat) (AID 2282965); conditions: HepG2 TCF/beta-catenin cis-reporter transcription, actives raise or lower the signal
How it was run: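 Using capillary electrophoresis as the read-out, labelled reporter cDNA fragments from transiently transfected HepG2 were sized and quantified. Exposure lasted 24 hours; activity in either direction was referenced to DMSO.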

[12] = ATG_TAL_CIS: Attagene CIS-FACTORIAL HepG2 Assay for human TAL Basal Promoter (AID 2282966); conditions: HepG2 Attagene cis-factorial TAL promoter reporter; actives raise or lower the signal;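 note: background control endpoint measuring basal TAL promoter reporter mRNA not a specific factor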
How it was run: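 After 24 hours of chemical exposure, transfected HepG2 cells yielded RNA that was converted to 6-FAM-labelled, HpaI-digested reporter fragments for capillary electrophoresis. Values derive from bidirectional fitting against DMSO controls.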

[13] = ATG_TGFb_CIS: Attagene CIS-FACTORIAL HepG2 Assay for human Transforming Growth Factor (TGF) (AID 2282967); conditions: HepG2 Attagene CIS TGFb reporter, mRNA transcription; actives raise or lower the signal
How it was run: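 Multiplexed cis-reporter HepG2 system, 24 h treatment; mRNA induction read by fluorescence after RT-PCR and CE; DMSO negative control, bidirectional curve fitting.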

[14] = ATG_VDRE_CIS: Attagene CIS-FACTORIAL HepG2 Assay for human Vitamin D Receptor Element (VDRE) (AID 2282968); conditions: HepG2 VDRE cis-reporter transcription, actives raise or lower the signal
How it was run: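 Steps: transfect HepG2 with multiple reporter transcription units; dose chemicals 24 h; isolate RNA; RT-PCR; label with 6-FAM primer extension; HpaI digest; capillary electrophoresis. Curves fitted both directions against DMSO.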

[15] = biological target: Estrogen receptor (Homo sapiens) (UniProt P03372); assay: ATG_ERa_TRANS: Attagene TRANS-FACTORIAL HepG2 Assay for human Estrogen Receptor alpha (ERa) (AID 2282970; active = hit-call score of the fitted dose curve at least 0.9, where 1 is the maximum); conditions: HepG2 Attagene TRANS ERa GAL4 reporter, mRNA
Sequence of Estrogen receptor (Homo sapiens) (P03372 whole entry, looked up, the tested form may be a part): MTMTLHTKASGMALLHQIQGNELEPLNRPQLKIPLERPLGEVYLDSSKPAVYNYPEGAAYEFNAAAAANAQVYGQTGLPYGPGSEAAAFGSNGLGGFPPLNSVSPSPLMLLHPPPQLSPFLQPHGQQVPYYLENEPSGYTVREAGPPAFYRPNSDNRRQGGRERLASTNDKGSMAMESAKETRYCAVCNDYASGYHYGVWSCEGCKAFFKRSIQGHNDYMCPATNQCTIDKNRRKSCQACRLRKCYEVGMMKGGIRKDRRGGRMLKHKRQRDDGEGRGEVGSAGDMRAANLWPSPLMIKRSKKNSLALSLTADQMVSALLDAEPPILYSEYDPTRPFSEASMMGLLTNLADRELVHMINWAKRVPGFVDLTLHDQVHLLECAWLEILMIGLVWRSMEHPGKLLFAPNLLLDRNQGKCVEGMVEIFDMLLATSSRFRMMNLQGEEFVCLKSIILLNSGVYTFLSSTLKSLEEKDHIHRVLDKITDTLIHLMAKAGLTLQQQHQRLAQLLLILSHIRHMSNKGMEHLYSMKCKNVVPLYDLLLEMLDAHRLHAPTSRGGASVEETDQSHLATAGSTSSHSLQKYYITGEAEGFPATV
How it was run: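 Liver-derived HepG2 cells expressing chimeric nuclear receptor-Gal4 proteins from transient transfection were exposed for 24 hours. Gain of reporter mRNA signal versus DMSO, read by capillary electrophoresis of FAM-labelled PCR products, was recorded.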

[16] = biological target: X-box-binding protein 1 (Homo sapiens) (UniProt P17861); assay: ATG_Xbp1_CIS: Attagene CIS-FACTORIAL HepG2 Assay for human X-box Binding Protein 1 (XBP1) (AID 2282972); conditions: HepG2 XBP1 cis-element reporter, Attagene multiplex; actives raise or lower the signal
Sequence of X-box-binding protein 1 (Homo sapiens) (P17861 whole entry, looked up): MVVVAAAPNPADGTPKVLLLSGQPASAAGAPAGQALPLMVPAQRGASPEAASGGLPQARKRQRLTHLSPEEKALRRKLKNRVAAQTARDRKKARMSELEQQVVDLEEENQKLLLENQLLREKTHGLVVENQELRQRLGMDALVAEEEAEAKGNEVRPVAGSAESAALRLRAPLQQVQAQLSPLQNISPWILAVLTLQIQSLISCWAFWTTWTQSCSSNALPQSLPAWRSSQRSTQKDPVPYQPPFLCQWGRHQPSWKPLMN
How it was run: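 Multiplexed cis-reporter readout in transfected HepG2 liver cells. Exposure lasted 24 hours. Activity in either direction was fitted against DMSO as negative control and baseline.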

[17] = ATG_GAL4_TRANS: Attagene TRANS-FACTORIAL HepG2 Assay for GAL4 (Internal Marker) (AID 2282976; active = hit-call score of the fitted dose curve at least 0.9, where 1 is the maximum); conditions: HepG2 Attagene TRANS GAL4 internal marker reporter
How it was run: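 First, HepG2 cells were transfected with reporter units under GAL4-UAS control. Next, they were treated with chemical for 24 h. Finally, RNA was reverse-transcribed, PCR-amplified, FAM-labelled and resolved by capillary electrophoresis, with induction scored against DMSO.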

[18] = biological target: Nuclear receptor subfamily 1 group I member 3 (Homo sapiens) (UniProt Q14994); assay: ATG_CAR_TRANS: Attagene TRANS-FACTORIAL HepG2 Assay for human Constitutive Androstane Receptor (CAR) (AID 2282969; active = hit-call score of the fitted dose curve at least 0.9, where 1 is the maximum;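 note: activators raise reporter mRNA above DMSO so AC50 marks induction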); conditions: HepG2 Attagene TRANS-FACTORIAL CAR reporter
Sequence of Nuclear receptor subfamily 1 group I member 3 (Homo sapiens) (Q14994 whole entry, looked up, the tested form may be a part): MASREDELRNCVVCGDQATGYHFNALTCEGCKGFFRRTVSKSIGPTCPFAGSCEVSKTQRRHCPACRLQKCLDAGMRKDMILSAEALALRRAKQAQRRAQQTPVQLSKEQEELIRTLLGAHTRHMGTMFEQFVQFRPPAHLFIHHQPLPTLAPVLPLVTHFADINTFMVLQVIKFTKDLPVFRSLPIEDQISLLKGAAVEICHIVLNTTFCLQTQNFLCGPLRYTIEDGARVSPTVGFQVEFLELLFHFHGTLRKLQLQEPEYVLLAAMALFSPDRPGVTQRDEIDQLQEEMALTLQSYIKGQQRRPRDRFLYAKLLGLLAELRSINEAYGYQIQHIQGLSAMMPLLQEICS
How it was run: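 Steps: transient transfection of HepG2 with multiple GAL4-UAS reporter units; 24 h compound incubation; RNA isolation, RT-PCR, 6-FAM primer extension, HpaI digest; capillary electrophoresis. Gain-of-signal relative to DMSO negative control.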

[19] = ATG_M_19_TRANS: Attagene TRANS-FACTORIAL HepG2 Assay for M19 Transcription Factor (Internal Marker) (AID 2282974; active = hit-call score of the fitted dose curve at least 0.9, where 1 is the maximum); conditions: HepG2 Attagene TRANS-FACTORIAL M19 internal marker reporter
How it was run: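 Multiplexed TRANS format: HepG2 liver cells bearing transient GAL4-UAS reporter units, chemical treatment 24 h, reporter transcripts quantified by RT-PCR plus capillary electrophoresis. DMSO defines baseline.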

[20] = biological target: Steroid hormone receptor ERR1 (Homo sapiens) (UniProt P11474); assay: ATG_ERRa_TRANS: Attagene TRANS-FACTORIAL HepG2 Assay for human Estrogen-Related Receptor alpha (ERRa) (AID 2282971; active = hit-call score of the fitted dose curve at least 0.9, where 1 is the maximum); conditions: HepG2 Attagene TRANS reporter, ERRa transactivation
Sequence of Steroid hormone receptor ERR1 (Homo sapiens) (P11474 whole entry, looked up, the tested form may be a part): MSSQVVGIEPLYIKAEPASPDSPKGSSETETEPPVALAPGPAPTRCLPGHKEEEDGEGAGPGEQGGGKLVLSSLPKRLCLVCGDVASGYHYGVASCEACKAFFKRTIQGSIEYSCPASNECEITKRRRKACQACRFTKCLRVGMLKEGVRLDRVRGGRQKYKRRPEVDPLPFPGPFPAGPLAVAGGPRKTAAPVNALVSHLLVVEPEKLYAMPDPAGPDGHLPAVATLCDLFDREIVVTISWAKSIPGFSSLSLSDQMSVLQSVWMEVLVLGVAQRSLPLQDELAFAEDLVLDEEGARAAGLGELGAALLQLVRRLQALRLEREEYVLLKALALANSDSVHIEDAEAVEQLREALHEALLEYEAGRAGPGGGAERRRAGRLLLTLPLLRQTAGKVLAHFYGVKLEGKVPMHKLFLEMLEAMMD
How it was run: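 Reporter transcript induction was quantified by RT-PCR and capillary electrophoresis of FAM-labelled, HpaI-cut products after 24 h treatment of HepG2 cells carrying transiently transfected GAL4-UAS reporter units and an exogenous ERRa-Gal4 fusion; activity scored as increase over DMSO.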

Measured: AC50

Cc1ccc(S(=O)(=O)NC(=O)NN2CCCCCC2)cc1
not listed: [18] | [19] | [20]
inactive: all other assays above

COS(C)(=O)=O
not listed: [18] | [19] | [20]
inactive: all other assays above

OC[C@H]1O[C@@](CO)(O[C@H]2O[C@H](CO)[C@@H](O)[C@H](O)[C@H]2O)[C@@H](O)[C@@H]1O
not listed: [14] | [15] | [17] | [18] | [19] | [20]
inactive: all other assays above

NC(=O)NN=Cc1ccc([N+](=O)[O-])o1
not listed: [15] | [17] | [18] | [19] | [20]
inactive: all other assays above

CCCCN1C(=O)[C@@H]([C@H](O)C2CCCCC2)NC(=O)C12CCN(Cc1ccc(Oc3ccc(C(=O)O)cc3)cc1)CC2
active: [3] 93.5 µM | [4] 54 µM | [10] 31.7 µM | [11] 52.5 µM | [12] 21.9 µM
not listed: [14] | [18] | [19] | [20]
inactive: all other assays above

O=c1[nH]cnc2c1ncn2[C@H]1CC[C@@H](CO)O1
not listed: [14] | [15] | [17] | [20]
inactive: all other assays above

Nc1ccn([C@@H]2O[C@H](CO)[C@@H](O)[C@@H]2O)c(=O)n1
active: [15] 40 µM
not listed: [18] | [20]
inactive: all other assays above

CCCc1ccccc1
not listed: [15] | [18] | [19] | [20]
inactive: all other assays above

O=S1(=O)CCCO1
not listed: [15] | [18] | [19] | [20]
inactive: all other assays above

CC(=O)c1ccccc1
not listed: [5] | [14] | [20]
inactive: all other assays above

CCCOc1ccc(S(=O)(=O)N2CCN(CC)CC2)cc1-c1nc2c(CC)n(Cc3ccccn3)nc2c(=O)[nH]1
active: [1] 2.66 µM | [2] 40.2 µM | [3] 1.18 µM | [5] 2.63 µM | [8] 27.5 µM | [11] 89.8 µM | [14] 2.51 µM
not listed: [17] | [18] | [19] | [20]
inactive: all other assays above

NNC(=O)c1ccncc1
not listed: [18]
inactive: all other assays above

CCCCCCCC1CCC(=O)O1 (configuration not stated)
not listed: [14] | [17] | [20]
inactive: all other assays above

Cc1nccn1-c1ccc(Sc2cccc(C3(C(N)=O)CCOCC3)c2)cc1
active: [1] 3.41 µM | [5] 5.29 µM | [7] 2.31 µM | [8] 2.08 µM | [11] 6.41 µM | [12] 6.43 µM | [14] 4.16 µM | [16] 1.57 µM
inactive: [2] | [3] | [6] | [9] | [10] | [13] | [18] | [15]

CCc1cccc(CC)c1N
active: [3] 27.7 µM
not listed: [4] | [14] | [19] | [20]
inactive: all other assays above

Cc1ncc([C@@H](CCCCCCc2ccc3c(n2)NCCC3)CC(=O)O)cn1
active: [3] 27.6 µM
not listed: [1] | [15] | [18] | [20]
inactive: all other assays above

Source: PubChem BioAssay (EPA / NIEHS)
